Drawing on PubChem BioAssay AID1209 (Sanford-Burnham Center for Chemical Genomics, 2008), this text covers inhibition for 86 molecules.

The structures appear in SMILES notation. Screen size: about 190,000 compounds; about 810 (0.43%) were called active. The sample as a whole holds a higher share of actives than the screen did. A number with no mark means an inactive call. No stated cut-off is given here; in the data, active means inhibition above about 50%; inactive means the rest.

Chain of Mannose-6-phosphate isomerase (Homo sapiens) (P34949 whole entry, looked up): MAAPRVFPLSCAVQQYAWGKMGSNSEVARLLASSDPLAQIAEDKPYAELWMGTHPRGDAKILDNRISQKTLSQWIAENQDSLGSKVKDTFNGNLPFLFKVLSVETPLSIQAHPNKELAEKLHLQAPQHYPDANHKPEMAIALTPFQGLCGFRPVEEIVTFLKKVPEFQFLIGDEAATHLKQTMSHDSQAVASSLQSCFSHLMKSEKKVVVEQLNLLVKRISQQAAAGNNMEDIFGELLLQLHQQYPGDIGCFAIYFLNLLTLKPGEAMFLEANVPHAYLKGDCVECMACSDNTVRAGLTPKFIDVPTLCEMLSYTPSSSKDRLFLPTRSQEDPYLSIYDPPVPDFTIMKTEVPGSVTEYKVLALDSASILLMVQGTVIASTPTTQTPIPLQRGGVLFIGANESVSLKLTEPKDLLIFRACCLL

This assay addresses Mannose-6-phosphate isomerase (Homo sapiens) (UniProt P34949). Briefly: inhibitors of human PMI, primary screen, biochemical, fluorescence intensity, coupled assay (AID 1209).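 Further: plate controls were DMSO vehicle for no effect and wells lacking substrate for full effect.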 Conditions: purified PMI enzyme, at 20 µM, hits give high values.
Usually inhibition stands for the relative decrease from the control value, in per cent. As to `Cc1cc(C)n(CC(=O)N/N=C/c2ccc3c(c2)OCO3)n1`, the inhibition was 12.1%. Take `Nc1c(C(=O)N2CCOCC2)sc(=S)n1-c1ccccc1`: the inhibition is 53.3% (active). For `CCNC(=S)N(Cc1ccco1)Cc1cc2cc3c(cc2[nH]c1=O)OCCO3` the value was 17.8%; for `CC(=O)N1CCc2c(sc(NC(=O)c3ccc4c(c3)OCCO4)c2C#N)C1`, 18.2%; for `COc1ccc(N2C(=O)CN(Cc3cc(OC)c(OC)c(OC)c3)C2=S)cc1`, -2.4%.

In the case of `Fc1ccc(C2c3cccn3CCN2C(=S)Nc2cccc(Br)c2)cc1` (stereo unspecified), the inhibition is 5.7%. With `Cc1ccc(-n2c(=S)[nH]c3sc4c(c3c2=O)CCc2ccccc2-4)cc1` the figure was 10.4%; with `CCOC(=O)c1sc(=S)n(-c2cccc(OC)c2)c1N`, 63.2% (active). For `COc1cc2c(cc1OC)C1=C(C#N)CN(C3CCCCC3)CN1CC2` the value was 27.4%. As for `CC(C)(C)C1=CC(=O)C(=O)C(C(C)(C)C)=C1`, the inhibition was 61.2% (active). As to `COC(=O)c1ccc(OC)cc1OCC(=O)N1CCN(c2ccc(F)cc2)CC1`, the inhibition is 13.1%.

Consider `CCC(OC(=O)c1cccs1)C(=O)NC1CCCCC1` (stereo unspecified), for which the inhibition was 3.4%. Take `CCOC(=O)c1sc(NC(=O)CSc2nc(C)cc(C)n2)c(C#N)c1C`: the inhibition was 4.2%. Regarding `CCOC(=O)C1C(c2ccc(O)c(O)c2)NC(=S)NC1(O)C(F)(F)F` (stereo unspecified), the inhibition was 61.7% (active). As to `NC(=S)Nc1cc2ccccc2c2ccccc12`, the inhibition was 67.5% (active).

With `CCOC(=O)c1ccc(NC(=O)CCC2COc3ccccc3O2)cc1` (stereo unspecified), the inhibition was 14.5%. In the case of `COc1cc(C(=O)ON=C2C=C(C)C(=O)C(C)=C2)cc(OC)c1OC`, the inhibition was 31.7%. With `CCN(CC#CCC(O)(c1ccccc1)C1CCCC1)C(C)C` (stereo unspecified) the figure was 7.4%; with `Cc1ccc(SCc2ccc(C(=O)NCc3ccncc3)cc2)cc1`, 0.9%. On to `CC(=O)c1cc2cc(O)ccc2o1`, for which the inhibition is 3.2%. With `O=C(N/N=C/c1c[nH]c2ccccc12)c1sc2ccccc2c1Cl` the figure was 17.1%. In the case of `COc1cc(/C=C(\C#N)c2nc3ccc(C)cc3[nH]2)cc([N+](=O)[O-])c1O`, the inhibition is 46.2%. For `O=C(/C=C/c1ccccc1)Nc1cccc(S(=O)(=O)Nc2ccccc2F)c1` the value was 66.1% (active); for `C(=N/n1c2ccccc2c2ccccc21)/c1ccco1`, 18.5%. In the case of `Cc1ccccc1NC(=O)c1sc(NC(=O)COc2ccccc2)c(C#N)c1C`, the inhibition was 5.1%.

For the molecule `CC(=O)c1cnn(-c2cc(Oc3cccc(C)c3)ncn2)c1C`, the inhibition is 16.6%.

Consider `CC(C)CCOc1ccc(C(=O)O)cc1`, for which the inhibition is 7.9%. In the case of `Fc1ccc(F)c(C2=NNC(=Nc3ccccc3F)SC2)c1`, the inhibition was 22.5%. With `Cc1c(N=C2C=CC(=O)c3ccccc32)c(=O)n(-c2ccccc2)n1C` the figure was 55.2% (active). For the molecule `O=C(c1ccc(Cl)cc1)c1ccc(CN2C(=O)c3ccccc3C2=O)o1`, the inhibition was 6.4%. Turning to `O=Cc1ccc(O)c(O)c1`, the inhibition was 25.6%.

As for `CC(=O)Nc1ccc(S(=O)(=O)N2CC3(C)CC2CC(C)(C)C3)cc1` (stereo unspecified), the inhibition was 12.4%. With `On1nnc2ccc3ccccc3c21` the figure was -9.6%; with `Cc1cc(C)n2nc(C(=O)OCCOc3ccc(Br)cc3)nc2n1`, 7.1%. For `COc1cc2c(C#N)c(N3CCN(c4ccccc4OC)CC3)nc(N)c2c(N)n1` the value was 47.2%; for `COc1ccc(N2CCC(CNC(=O)Nc3ccc(Cl)cc3)C2)cc1` (stereo unspecified), 37%. For `Clc1ss/c(=N\c2ccccn2)c1Cl`, the inhibition is -30.7%. Regarding `O=C(O)c1ccc(NC2=C/C(=N/S(=O)(=O)c3ccccc3)c3ccccc3C2=O)cc1`, the inhibition is -68.7%.

For the molecule `CN1CCc2nc(SCC(=O)Nc3ccc(OC(F)(F)F)cc3)c(C#N)c(-c3cccs3)c2C1`, the inhibition was 15.7%. With `CC[n+]1ccccc1/C=C/Nc1ccccc1` the figure was 62% (active); with `CC1(C)CC(N2CCCC2)=CC(=[N+]2CCCCCC2)C1`, 62.8% (active). With `Cc1nn(C)c(C)c1N1C(=O)c2cccc3c(N)ccc(c23)C1=O` the figure was 6%. As to `O=c1[nH]c2ccccc2c2ccccc12`, the inhibition is 3.2%. Turning to `Cc1nn(C)c(C)c1CS(=O)(=O)c1ccccc1`, the inhibition is -8.9%. In the case of `COc1cc(CNc2ccc(N3CCCC3)cc2)ccc1OCc1ccccc1F`, the inhibition is 29.9%.

As for `CCOC(=O)COn1c(=O)c(C)[n+]([O-])c2ccccc21`, the inhibition was 4.8%.

For `CCN(CC)S(=O)(=O)N1CCC(C(=O)NCCN2CCOCC2)CC1`, the inhibition was -6.8%. With `CCOC(=O)Cc1csc(NC(=O)c2c(-c3ccccc3)noc2C)n1` the figure was 2.9%. For `CC1=CC(=O)C(C(C)C)=CC1=NC(=O)c1ccc(C)cc1` the value was 46.6%; for `CCN(CC)C(=S)SSC(=S)N(CC)CC`, -2.4%; for `CC1=C(C(N)=O)C(c2cccs2)NC(=S)N1` (stereo unspecified), -11.8%. Turning to `O=C(COc1cccnc1[N+](=O)[O-])N1CCN(C(=O)c2ccco2)CC1`, the inhibition is 57.6% (active). For `Oc1cc(-c2ccccc2)c2ccccc2c1`, the inhibition is 82.6% (active). Turning to `O=[N+]([O-])c1ccccc1-c1ccc(/C=N/n2cnnc2)o1`, the inhibition was 20.4%.

For `Cc1nn(Cc2cccc(C(=O)NC3CCCCC3)c2)c(C)c1Cl`, the inhibition is 7.3%.

On to `O=c1oc2cc(OCc3ccc(C(F)(F)F)cc3)ccc2cc1-c1ccccn1`, for which the inhibition was -7%.

For `COc1cc(N)c(Cl)cc1Cl`, the inhibition was -7.9%. `CCN(CC)C(=O)C(=O)N/N=C/c1ccc(C(=O)O)cc1`: the inhibition was 15.8%. Consider `S=c1[nH]c2ccc(Cl)cc2[nH]1`, for which the inhibition was 50.2% (active). With `CC1(C)CC2(CC(c3ccccc3)c3ccc(O)cc3O2)NC(=S)N1` (stereo unspecified) the figure was -4.8%; with `O=C(NCCCn1ccnc1)c1cc(-c2ccc(Br)cc2)on1`, -3.5%; with `Cc1csc(=Nc2c(C)n(C)n(-c3ccccc3)c2=O)n1-c1ccccc1`, 1.6%.

As for `CCCN1CCCc2ccccc21`, the inhibition was -40.1%.

In the case of `CN1C(=O)/C(=C2\SC(=S)N(C(CCC(=O)O)C(=O)O)C2=O)c2ccccc21` (stereo unspecified), the inhibition is 22.8%. With `Cc1ccc(C)c(NC2=CC(=O)CC(C)(C)C2)c1C#N` the figure was -12%; with `Cc1cccc2cc3c(nc12)SC(=NCC1CCCO1)N(Cc1ccco1)C3` (stereo unspecified), 7.4%. As for `CNCc1ccccc1Sc1cc(O)ccc1O`, the inhibition is 19.1%.

As to `O=c1[nH]c2cc3c(cc2cc1CN(Cc1cccnc1)C(=S)NCc1ccco1)OCCO3`, the inhibition was 59.7% (active). With `O=C(COC(=O)c1cccc(Cl)c1)NCCN1C(=O)CSC1=O` the figure was -6%.

`CCOc1cc(/C=N/O)ccc1OCc1ccc(F)cc1`: the inhibition is -0.3%.

With `Oc1ccc2ccccc2c1/C=N/Nc1nnc(-c2ncc[nH]2)c2ccccc12`, the inhibition was -2.3%. With `NS(=O)(=O)c1ccc(CCNC(=O)c2ccc3nc4ccc(Cl)cc4c(=O)n3c2)cc1`, the inhibition was -11.6%.

With `CCc1sc(C(=O)Nc2ccsc2C(=O)OC)cc1Br`, the inhibition is -4.6%. With `O=C(NC(=S)Nc1cc(S(=O)(=O)N2CCOCC2)ccc1N1CCOCC1)C1CCCC1` the figure was -1.5%; with `COC(=O)c1ccc2c(c1)C(C)(C)C(/C=C/c1ccc(O)cc1)=[N+]2C`, 72% (active); with `S=C(c1ccc(-c2ccccc2Cl)o1)N1CCCCC1`, 10.9%. For the molecule `COc1ccc(C2CC(C(F)(F)F)n3nc(C(=O)NCCCn4ccnc4)cc3N2)cc1OC` (stereo unspecified), the inhibition was 41.3%. For `CCOc1ccc(C(=O)Nc2ccc(N3CCCC3)cc2)cc1` the value was -29%; for `Cc1nn(Cc2cccc(C(=O)N3N=C(C(F)F)CC3(O)C(F)F)c2)c(C)c1[N+](=O)[O-]` (stereo unspecified), -1.8%; for `COc1ccc2c(c1)-c1nc(/N=C/c3ccc(O)cc3)sc1CC2`, 80.2% (active).

As for `COc1cc2c(cc1OC)CC(=O)N(C)CC2`, the inhibition was 3.4%.

As to `COc1ccc(-c2nc(SC)n(C)c(=O)c2C#N)cc1OC`, the inhibition was 13.4%. With `COC(=O)c1ccccc1NC(=O)COC(=O)/C=C/c1ccco1` the figure was -15%. For `COCC(C)NC(=O)NC1(C(F)(F)F)Oc2ccc(Cl)cc2O1` (stereo unspecified) the value was 22.8%; for `O=c1[nH]nc(CNc2ccc(Cl)cc2Cl)c2ccccc12`, -11.9%. As to `CCN(CC)S(=O)(=O)c1ccc2c(c1)nc(CCC(=O)Nc1ccc(N3CCOCC3)cc1)n2C`, the inhibition was 3.7%.
